Assay [1] in a line: Cell Viability - SK-N-SH (AID 435).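 Further: potency means the concentration at half of the fitted maximal effect; compound exposure lasted 40 h at 37 °C.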 The conditions noted are these: SK-N-SH neuroblastoma cell viability qHTS. The essentials: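 SK-N-SH human neuroblastoma cells (1500/well) were exposed to compounds in complete medium for 40 h at 37 °C, and intracellular ATP was then measured by CellTiter-Glo luminescence. AC50 was taken from Hill fits, normalized to DMSO and 100 uM tamoxifen.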
(In qHTS, concentration-response curves come from the screen itself.)

A short description of assay [2]: Cell Viability - H-4-II-E (AID 543; active means well fitted curve in the direction sought with a large enough effect; an effect the other way counts as inactive or inconclusive; further: on the % scale 0 is the no-effect control and ±100 the full control effect; nearly all actives have a fitted effect of over 35% in size). The conditions noted are these: H-4-II-E rat hepatoma viability; series mostly up to 92.2 µM. The essentials:
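Cells seeded at 1500 per well and rested 5 hr; compounds added; 40 hr incubation at 37 °C; CellTiter-Glo added, 20 min at room temperature; luminescence read. Hill-equation fits gave AC50.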

Assay [3] in a line: MultiTox-Fluor Cytotoxicity Assay - LYMP1-001 - Live Cells (AID 947; active means well fitted curve in the direction sought with a large enough effect; an effect the other way counts as inactive or inconclusive;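 further: 0% = DMSO only and full inhibition = tetraoctylammonium bromide control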). The conditions noted are these: LYMP1-001 lymphoblastoid cells, live-cell protease fluorescence viability; series mostly up to 92.2 µM.
Assay [4] deals with Estrogen receptor (Homo sapiens) (UniProt P03372). In words: qHTS assay for small molecule antagonists of estrogen receptor alpha signaling (AID 588513; active means well fitted curve in the direction sought with a large enough effect in the signal ratio, with a control signal flat, not every such curve was filed as active; the % refers to the signal ratio; further: on the % scale 0 is the no-effect control and ±100 the full control effect). The conditions noted are these: ER-alpha-UAS-bla HEK293, beta-lactamase ratio, antagonist mode; series mostly up to 76.9 µM. Put shortly:
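ER-alpha-UAS-bla GripTite HEK 293 cells in medium with 2% charcoal/dextran-treated FBS were preincubated 4 h at 37 C, dosed with compound (1:2 titration), stimulated with 0.5nM 17-beta-estradiol for 18 h, then read by CCF4 beta-lactamase fluorescence.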

Assay [5] shares this target. In words: qHTS assay for small molecule agonists of estrogen receptor alpha signaling (AID 588514).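 Further: 0% = vehicle only and 100% = reference agonist; nearly all actives have a fitted effect of over 70% in size.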 The conditions noted are these: ER-alpha-UAS-bla HEK293, beta-lactamase ratio, 18 h; series mostly up to 76.8 µM. Put shortly: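 Efficacy is expressed against 20 nM 17-beta-estradiol (100%) and DMSO basal (0%); EC50 from Hill equation. Assay: beta-lactamase reporter in ER-alpha-UAS-bla HEK 293 cells, 18 h compound incubation, CCF4 detection.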

Assay [6] deals with Glucocorticoid receptor (Homo sapiens) (UniProt P04150). In words: qHTS assay for small molecule agonists of glucocorticoid receptor signaling (AID 588532; active means well fitted curve in the direction sought with a large enough effect in the signal ratio, with a control signal flat; the % refers to the signal ratio;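 further: 100% = dexamethasone at 0.1 µM and 0% = DMSO only wells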). The conditions noted are these: HeLa MMTV-bla, beta-lactamase ratio, agonist, 18 h; stronger effect = higher value; percent of dexamethasone control, DMSO zero. Put shortly: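 MMTV-bla HeLa, beta-lactamase reporter; medium with 1% charcoal/dextran-stripped FBS; cpds up to 92 uM, 18 h, 37 C; CCF4 readout 460/530 nm; Hill fit → EC50, efficacy vs 0.1 uM dexamethasone = 100%.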

The target is the same in assay [7]. Nature of the assay: qHTS assay for small molecule antagonists of glucocorticoid receptor signaling (AID 588533; active means well fitted inhibition curve with a large enough effect in the signal ratio, with a control signal flat, not every such curve was filed as active; the % refers to the signal ratio;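 further: cells stimulated with 2 nM dexamethasone as agonist; on the % scale 0 is the no-effect control and ±100 the full control effect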). The conditions noted are these: HeLa MMTV-bla, GRE beta-lactamase ratio, antagonist mode, 18 h; series mostly up to 76.8 µM. Put shortly:
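Antagonist-mode qHTS: compound titrations added to GRE-bla HeLa cells, then dexamethasone 2 nM final; 18 h, 37 C. CCF4 FRET fluorescence normalized to dexamethasone and DMSO; IC50 from Hill fit.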

The target of assay [8] is Peroxisome proliferator-activated receptor delta (Homo sapiens) (UniProt Q03181). Nature of the assay: qHTS assay for small molecule agonists of peroxisome proliferator-activated receptor delta signaling (AID 588534).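 Further: 0% = DMSO basal wells and 100% = positive control agonist at 10 µM.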 The conditions noted are these: HEK293T PPARdelta-UAS-bla, beta-lactamase ratio, 18 h; series mostly up to 76.7 µM. Put shortly: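 Agonist-mode qHTS; reporter cells, 5 hrs 37 C pre-incubation; compound titration, 18 hrs 37 C; CCF4 dye, 2 hrs RT; fluorescence read. EC50/efficacy via Hill fit.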

Assay [9] in a line: qHTS assay for small molecule antagonists of peroxisome proliferator-activated receptor delta signaling (AID 588535; active means well fitted inhibition curve with a large enough effect in the signal ratio, with a control signal flat, not every such curve was filed as active; the % refers to the signal ratio;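 on max response: cells co-treated with a PPAR-delta agonist as stimulator during compound exposure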). The conditions noted are these: HEK293T PPARd-UAS-bla, beta-lactamase FRET ratio, 18 h; 460 nm channel. The essentials: (§1)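 Inhibition of PPAR-delta response element-driven beta-lactamase expression is measured in HEK293T cells exposed to a compound titration series for 18 hrs at 37 C. Half-maximal inhibition comes from Hill equation fitting.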

Assay [10] addresses Peroxisome proliferator-activated receptor delta (Homo sapiens) (UniProt Q03181). The description is as above. The conditions noted are these: HEK293T PPARd-UAS-bla, beta-lactamase FRET ratio, 18 h; series mostly up to 76.7 µM. The essentials:
as §1

Assay [11] has as its target Peroxisome proliferator-activated receptor gamma (Homo sapiens) (UniProt P37231). In words: qHTS assay for small molecule antagonists of peroxisome proliferator-activated receptor gamma signaling (AID 588537; active means well fitted inhibition curve with a large enough effect in the signal ratio, with a control signal flat, not every such curve was filed as active; the % refers to the signal ratio;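 further: reporter cells co-stimulated with 50 nM rosiglitazone agonist during compound treatment; % of control where 0% means no effect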). The conditions noted are these: HEK293 PPARg-UAS-bla, beta-lactamase ratio, antagonist mode; series mostly up to 76.8 µM. Put shortly: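 Compounds are tested as concentration series for inhibition of rosiglitazone-driven (50 nM) reporter expression in GeneBLAzer PPAR-gamma-UAS-bla HEK293 cells. After 16 h at 37 C, CCF4 substrate is added for 2 h at room temperature and blue/green fluorescence is measured.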

The nature of assay [12]: qHTS assay for small molecule agonists of the antioxidant response element (ARE) signaling pathway (AID 651741; active means well fitted activation curve with a large enough effect in the signal ratio; the % refers to the signal ratio; further: potency means the concentration at half of the fitted maximal effect; on activation: % of control where 0% means no effect). The conditions noted are these: HepG2 ARE-bla reporter, beta-lactamase FRET ratio, 16 h; series mostly up to 96 µM. Put shortly:
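Reporter: beta-lactamase under ARE, stably in HepG2. Exposure: 16 h, 37 C, compounds delivered in DMSO by pin tool after 5 h cell preincubation. Readout: FRET substrate fluorescence after 2 h at RT.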

Assay [13] can be described thus: qHTS assay for small molecule disruptors of the mitochondrial membrane potential - 1 hr assay (AID 651754). Further: on the % scale 0 is the no-effect control and ±100 the full control effect; nearly all actives have a fitted effect of over 35% in size. The conditions noted are these: series mostly up to 92.2 µM. Put shortly: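 Loss of mitochondrial potential shifts the cationic dye from red mitochondrial aggregates to green cytoplasmic monomers. Cells (HepG2) are treated with compound for 1 hr before a 30 min dye incubation at 37C.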

Assay [14] can be described thus: qHTS assay for small molecule disruptors of the mitochondrial membrane potential - 5 hr assay (AID 651755). Further: on the % scale 0 is the no-effect control and ±100 the full control effect; nearly all actives have a fitted effect of over 40% in size. The conditions noted are these: JC-1-type ratio dye; series mostly up to 92.2 µM. The essentials:
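Seed HepG2 overnight, add compound, incubate 5 hr at 37C and 5% CO2, stain 30 min with Mito-MPS, then measure monomer (490/535 nm) and aggregate (540/590 nm) fluorescence.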

The nature of assay [15]: qHTS assay for small molecule agonists of the antioxidant response element (ARE) signaling pathway measured by Nrf2-dependant transcriptional activity (AID 720636; active means well fitted curve in the direction sought with a large enough effect in the repeat runs; an effect the other way counts as inactive or inconclusive;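 further: HepG2 cells with an ARE-driven luciferase reporter; % of control where 0% means no effect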). The conditions noted are these: ARE-luc HepG2, Nrf2 luciferase reporter, 16 h; series mostly up to 92.4 µM. The essentials:
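In HepG2 cells engineered with an Nrf2-responsive luciferase gene, ARE induction was quantified as luminescence after 16 hr compound treatment at 37 C.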

In assay [16] the target is Vitamin D3 receptor (Homo sapiens) (UniProt P11473). In words: qHTS assay for small molecule antagonists of vitamin D receptor signaling (AID 588541).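 Further: receptor activated by calcitriol during compound treatment; on the % scale 0 is the no-effect control and ±100 the full control effect.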 The conditions noted are these: HEK293T VDR-UAS-bla, beta-lactamase ratio, antagonist mode; series mostly up to 76.7 µM. The essentials: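 VDR-UAS-bla HEK293T cells (2000/well, 2% charcoal-stripped FBS) were treated with titrated compounds plus 1-alpha,25-dihydroxyvitamin D3 (50 nM or 3 nM final) for 16 h at 37 C. CCF4 beta-lactamase fluorescence was read; Hill fits gave IC50.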

The target of assay [17] is Thyroid hormone receptor beta (Homo sapiens) (UniProt P10828). In words: qHTS assay for small molecule antagonists of thyroid hormone receptor beta signaling (AID 588547; active means well fitted inhibition curve with a large enough effect in the signal ratio, with a control signal flat, not every such curve was filed as active; the % refers to the signal ratio;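 further: cells stimulated with 0.4 nM T3 agonist during compound exposure; on the % scale 0 is the no-effect control and ±100 the full control effect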). The conditions noted are these: TR-UAS-bla HEK293, beta-lactamase ratio, antagonist mode, 18 h. Put shortly: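 TR-UAS-bla GripTite HEK293 cells in 2% charcoal/dextran FBS medium were preincubated 4 h at 37 C, given compound (0.59 nM to 92 uM) plus 0.4 nM T3 (final) for 18 h, then CCF4 for 2 h at RT; Hill fit gave IC50.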

Assay [18] in a line: qHTS assay for small molecule activators of the nuclear factor-kappa B (NF-kB) signaling pathway (AID 651749; active means well fitted activation curve with a large enough effect in the signal ratio; the % refers to the signal ratio; further: % of control where 0% means no effect). The conditions noted are these: NF-kB-bla ME-180 cells, beta-lactamase FRET ratio, 16 h; stronger effect = higher value. Put shortly: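 Human ME-180 cervical cells with an NF-kB-bla construct; compounds added via 23 nL pin transfer, DMSO as vehicle; incubation 16 hr. Reporter activity measured by FRET disruption.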

The target of assay [19] is Nuclear receptor ROR-gamma (Homo sapiens) (UniProt P51449). Nature of the assay: qHTS assay for small molecule antagonists of the retinoid-related orphan receptor gamma (ROR-gamma) signaling pathway (AID 651802; active means well fitted curve in the direction sought with a large enough effect; an effect the other way counts as inactive or inconclusive;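 further: CHO cells with doxycycline-induced ROR-gamma expression; on the % scale 0 is the no-effect control and ±100 the full control effect; nearly all actives have a fitted effect of over 60% in size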). The conditions noted are these: ROR-gamma antagonist cell reporter assay; series mostly up to 92.2 µM. Put shortly:
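Steps: cells dispensed; compound or DMSO transferred by pin tool; doxycycline added to induce the ROR response element-driven luciferase; plates held 16hr at 37C; ONE-Glo added and luminescence measured.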

Assay [20] is described as follows: Cell Viability - NIH 3T3 (AID 541; active means well fitted curve in the direction sought with a large enough effect; an effect the other way counts as inactive or inconclusive; further: nearly all actives have a fitted effect of over 25% in size; further: potency means the concentration at half of the fitted maximal effect;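 on activity change, negative = cytotoxicity: plate controls were DMSO alone for no effect and tamoxifen positive control for full effect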). The conditions noted are these: NIH 3T3 cell viability, qHTS; activity change, negative = cytotoxicity: at 92.2 µM (top of the series). Put shortly: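 Cells seeded at 1000/well, rested 5 hr at 37 °C, then dosed and incubated 40 hr at 37 °C. CellTiter-Glo added, 20 min room temperature, luminescence read. AC50 by Hill fit.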

The record followed here is PubChem BioAssay (NCATS).

Where “and” joins values, the source holds several entries; their conditions need not be identical. Equal values may be shown once. Inconclusive results are not listed. Calls of active or inactive are those of the source. Unless noted, the call rests on the fitted dose curve. A value given as a limit tells only on which side of the number the result lay.

Sequence of Glucocorticoid receptor (Homo sapiens) (P04150 whole entry, looked up): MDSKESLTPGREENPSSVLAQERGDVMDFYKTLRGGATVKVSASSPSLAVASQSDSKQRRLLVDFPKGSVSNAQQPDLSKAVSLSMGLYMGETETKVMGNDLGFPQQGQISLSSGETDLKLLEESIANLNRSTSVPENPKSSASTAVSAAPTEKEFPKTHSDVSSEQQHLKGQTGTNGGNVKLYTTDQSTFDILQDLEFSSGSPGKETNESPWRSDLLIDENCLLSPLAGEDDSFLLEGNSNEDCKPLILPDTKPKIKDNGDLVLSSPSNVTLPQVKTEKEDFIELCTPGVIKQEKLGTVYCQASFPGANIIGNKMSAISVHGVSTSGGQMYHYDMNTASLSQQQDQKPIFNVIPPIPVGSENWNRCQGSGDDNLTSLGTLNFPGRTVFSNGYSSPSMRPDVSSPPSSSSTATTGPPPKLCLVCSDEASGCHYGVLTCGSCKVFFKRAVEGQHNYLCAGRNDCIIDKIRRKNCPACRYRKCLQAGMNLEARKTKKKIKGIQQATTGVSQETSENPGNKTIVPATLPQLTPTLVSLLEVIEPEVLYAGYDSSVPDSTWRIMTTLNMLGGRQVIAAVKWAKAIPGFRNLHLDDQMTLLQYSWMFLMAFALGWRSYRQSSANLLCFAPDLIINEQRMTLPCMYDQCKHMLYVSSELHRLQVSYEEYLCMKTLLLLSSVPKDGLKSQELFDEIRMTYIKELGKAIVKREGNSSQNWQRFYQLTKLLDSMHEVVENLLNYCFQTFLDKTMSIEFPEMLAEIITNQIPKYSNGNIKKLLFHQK
Sequence of Peroxisome proliferator-activated receptor delta (Homo sapiens) (Q03181 whole entry, looked up): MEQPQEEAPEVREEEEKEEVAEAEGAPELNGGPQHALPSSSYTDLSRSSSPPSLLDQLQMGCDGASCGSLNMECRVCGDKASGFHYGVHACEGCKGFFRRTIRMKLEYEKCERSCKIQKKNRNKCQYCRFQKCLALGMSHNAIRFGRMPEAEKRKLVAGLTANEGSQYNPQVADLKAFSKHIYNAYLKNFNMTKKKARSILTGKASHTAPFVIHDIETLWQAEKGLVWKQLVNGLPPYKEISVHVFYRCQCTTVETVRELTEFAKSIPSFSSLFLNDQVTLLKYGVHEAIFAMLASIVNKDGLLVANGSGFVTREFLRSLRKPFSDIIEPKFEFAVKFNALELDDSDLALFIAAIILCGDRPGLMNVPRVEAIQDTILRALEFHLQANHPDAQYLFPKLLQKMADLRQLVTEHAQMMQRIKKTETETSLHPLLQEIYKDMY
Sequence of Thyroid hormone receptor beta (Homo sapiens) (P10828 whole entry, looked up): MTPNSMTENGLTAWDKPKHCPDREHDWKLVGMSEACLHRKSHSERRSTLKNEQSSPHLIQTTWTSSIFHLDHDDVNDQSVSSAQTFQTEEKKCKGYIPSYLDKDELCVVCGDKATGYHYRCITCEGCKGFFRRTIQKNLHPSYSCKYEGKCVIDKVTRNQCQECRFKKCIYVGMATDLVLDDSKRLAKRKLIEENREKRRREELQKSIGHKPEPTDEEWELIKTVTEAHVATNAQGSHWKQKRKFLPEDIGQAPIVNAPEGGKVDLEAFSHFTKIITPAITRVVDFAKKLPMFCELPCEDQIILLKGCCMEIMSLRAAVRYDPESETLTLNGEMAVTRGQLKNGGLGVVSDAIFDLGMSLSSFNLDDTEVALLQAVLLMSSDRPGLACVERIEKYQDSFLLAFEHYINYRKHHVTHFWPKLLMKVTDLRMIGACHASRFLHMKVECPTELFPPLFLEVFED
Sequence of Estrogen receptor (Homo sapiens) (P03372 whole entry, looked up): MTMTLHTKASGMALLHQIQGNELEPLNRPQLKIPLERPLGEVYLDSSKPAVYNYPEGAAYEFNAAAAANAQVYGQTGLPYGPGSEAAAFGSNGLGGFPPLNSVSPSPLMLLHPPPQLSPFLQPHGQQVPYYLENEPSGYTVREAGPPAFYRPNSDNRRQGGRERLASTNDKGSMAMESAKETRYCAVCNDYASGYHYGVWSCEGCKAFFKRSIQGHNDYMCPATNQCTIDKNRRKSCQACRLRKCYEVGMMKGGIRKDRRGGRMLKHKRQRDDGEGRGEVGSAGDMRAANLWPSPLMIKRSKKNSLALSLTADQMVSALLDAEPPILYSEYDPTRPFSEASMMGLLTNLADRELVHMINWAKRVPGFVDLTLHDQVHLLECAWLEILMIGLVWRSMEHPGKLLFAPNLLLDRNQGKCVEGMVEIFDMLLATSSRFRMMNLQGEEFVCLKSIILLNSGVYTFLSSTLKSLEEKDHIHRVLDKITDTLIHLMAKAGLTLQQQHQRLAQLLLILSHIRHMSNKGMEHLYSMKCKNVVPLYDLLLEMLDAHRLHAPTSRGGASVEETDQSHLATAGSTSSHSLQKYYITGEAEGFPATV
Sequence of Peroxisome proliferator-activated receptor gamma (Homo sapiens) (P37231 whole entry, looked up): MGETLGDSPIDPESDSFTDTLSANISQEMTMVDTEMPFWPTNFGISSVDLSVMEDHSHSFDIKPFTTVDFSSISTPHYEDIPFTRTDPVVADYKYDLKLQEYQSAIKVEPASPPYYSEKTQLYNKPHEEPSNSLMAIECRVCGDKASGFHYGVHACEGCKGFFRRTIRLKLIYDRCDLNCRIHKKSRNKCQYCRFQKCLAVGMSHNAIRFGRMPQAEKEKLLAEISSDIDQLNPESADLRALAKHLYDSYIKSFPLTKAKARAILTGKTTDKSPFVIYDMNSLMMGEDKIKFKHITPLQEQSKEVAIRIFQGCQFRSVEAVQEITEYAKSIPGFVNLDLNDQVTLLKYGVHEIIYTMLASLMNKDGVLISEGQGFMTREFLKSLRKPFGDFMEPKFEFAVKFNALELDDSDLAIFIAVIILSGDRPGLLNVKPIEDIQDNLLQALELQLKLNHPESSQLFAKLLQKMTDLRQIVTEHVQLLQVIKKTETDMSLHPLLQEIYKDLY
Sequence of Nuclear receptor ROR-gamma (Homo sapiens) (P51449 whole entry, looked up): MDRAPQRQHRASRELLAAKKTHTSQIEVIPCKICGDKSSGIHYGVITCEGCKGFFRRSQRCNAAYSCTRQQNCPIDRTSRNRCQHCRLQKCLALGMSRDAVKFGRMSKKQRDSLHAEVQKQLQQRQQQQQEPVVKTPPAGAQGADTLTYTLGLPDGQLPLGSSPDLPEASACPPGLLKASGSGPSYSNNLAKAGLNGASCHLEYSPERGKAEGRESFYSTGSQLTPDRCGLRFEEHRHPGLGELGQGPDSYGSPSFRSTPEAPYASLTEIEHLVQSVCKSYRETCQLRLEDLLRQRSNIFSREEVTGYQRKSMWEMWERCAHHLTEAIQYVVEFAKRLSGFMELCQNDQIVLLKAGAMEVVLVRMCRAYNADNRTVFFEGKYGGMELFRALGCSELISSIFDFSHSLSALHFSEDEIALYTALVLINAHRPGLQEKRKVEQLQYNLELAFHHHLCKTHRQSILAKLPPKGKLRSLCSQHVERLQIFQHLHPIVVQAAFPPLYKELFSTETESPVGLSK
Sequence of Vitamin D3 receptor (Homo sapiens) (P11473 whole entry, looked up): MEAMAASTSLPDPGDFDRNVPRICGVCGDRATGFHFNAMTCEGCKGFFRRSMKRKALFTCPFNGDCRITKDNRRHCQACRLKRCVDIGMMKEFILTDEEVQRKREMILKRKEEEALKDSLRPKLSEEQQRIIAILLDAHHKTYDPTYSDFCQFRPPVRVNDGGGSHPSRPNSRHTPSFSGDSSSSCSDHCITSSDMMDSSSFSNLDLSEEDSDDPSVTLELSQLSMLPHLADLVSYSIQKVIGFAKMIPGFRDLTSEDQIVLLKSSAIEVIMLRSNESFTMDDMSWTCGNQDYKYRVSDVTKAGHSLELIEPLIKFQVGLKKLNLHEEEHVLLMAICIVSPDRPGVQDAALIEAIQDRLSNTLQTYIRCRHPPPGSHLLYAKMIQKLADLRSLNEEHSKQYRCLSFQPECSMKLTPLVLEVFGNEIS

On to `O=[N+]([O-])c1cc(Cl)c(Cl)cc1Cl`, for which the Potency is > 92 µM (inactive) in [1] and 26.6 µM (active) in [12]. Also, the Potency entry in assay [2], in assay [4], in assay [5], in assay [11], in assay [13] and in assay [14] was “inactive” in each case. In addition, the Potency result in [15] was “inactive”. The molecule was called inactive in assay [3], in assay [7], in assay [8] and in [10]. Besides, in assay [6], the activation is -2.16% (inactive). Also, in assay [9], the max response is 5.75%.

Turning to `N#C/C(N)=C(/N)C#N`, the Potency in assay [1] is > 92 µM (inactive). Moreover, the outcome in assay [3], in [7] and in assay [16] was inactive. Besides, the Potency entry in assay [4], in assay [5], in assay [11], in [13], in assay [19] and in assay [15] was “inactive” throughout. Besides, the activation in assay [6] is -0.556% (inactive); in [18], -1.05% (inactive). The activity change % (negative = inhibition) in [17] is -2.94% (inactive).

`ClCCBr`: in assay [1], the Potency is > 92 µM (inactive). Besides, the Potency entry in assay [20], in assay [2], in assay [4], in [5], in [11] and in assay [12] was “inactive” in each case. The Potency result in assay [13], in assay [14], in assay [19] and in assay [15] was “inactive” throughout. Further, the molecule was classed as inactive in assay [3] and in [10]. In addition, the max response in assay [9] was -34.3%. Moreover, in [17], the activity change % (negative = inhibition) was 0.0673% (inactive). Moreover, the activation in [18] is 0.431% (inactive).

For the molecule `CCCCOC(C)=O`, the Potency in [1] is > 92 µM (inactive). Moreover, the Potency entry in [20], in assay [2], in [4], in [5], in assay [11] and in assay [12] was “inactive” each time. Also, the Potency entry in assay [14] and in assay [19] was “inactive” each time. Besides, the outcome in assay [3], in [8] and in [10] was inactive. Moreover, the max response in [9] is 21.2%. In addition, the activity change % (negative = inhibition) in assay [17] was 1.15% (inactive). Moreover, the activation in assay [18] is -1.17% (inactive).

As to `OC[P+](CO)(CO)CO`, the Potency in assay [1] was > 92 µM (inactive); in [20], 0.501 µM (active); in [12], 37.6 µM (active) and 30.6 µM (active). Moreover, the Potency result in assay [4], in assay [5], in [11], in [13], in assay [14] and in [15] was “inactive” in each case. The activation in assay [6] was -0.662% (inactive) and -6.97% (inactive). Moreover, the outcome in assay [8] and in assay [10] was inactive. Also, the max response in [9] is -16.4%. Besides, in assay [17], the activity change % (negative = inhibition) is -18.1% (inactive) and -15.5% (inactive).

Regarding `C=CC(=O)OCC(C)C`, the Potency entry in assay [20], in assay [2], in [4], in [5], in [11] and in assay [12] was “inactive” in each case. Also, the Potency result in [19] was “inactive”. The result in assay [3], in assay [7], in assay [8], in assay [10] and in assay [16] was inactive. Further, the activation in assay [6] was -2.2% (inactive); in assay [18], 0.0391% (inactive). Further, the max response in assay [9] was -6.69%.
